# Sampled rows, rich in hits. Any-hit rate of the full collection: about 3.5%.
# MITF primary: inhibitors of human MITF. O75030. AlphaScreen MITF homodimerization, bead proximity signal. inhibition, % at 2.6 µM. actives 0.91% (n = 650,000). AID 1259374; in the data active = inhibition above about 50%
# Target sequence (O75030 whole entry, looked up): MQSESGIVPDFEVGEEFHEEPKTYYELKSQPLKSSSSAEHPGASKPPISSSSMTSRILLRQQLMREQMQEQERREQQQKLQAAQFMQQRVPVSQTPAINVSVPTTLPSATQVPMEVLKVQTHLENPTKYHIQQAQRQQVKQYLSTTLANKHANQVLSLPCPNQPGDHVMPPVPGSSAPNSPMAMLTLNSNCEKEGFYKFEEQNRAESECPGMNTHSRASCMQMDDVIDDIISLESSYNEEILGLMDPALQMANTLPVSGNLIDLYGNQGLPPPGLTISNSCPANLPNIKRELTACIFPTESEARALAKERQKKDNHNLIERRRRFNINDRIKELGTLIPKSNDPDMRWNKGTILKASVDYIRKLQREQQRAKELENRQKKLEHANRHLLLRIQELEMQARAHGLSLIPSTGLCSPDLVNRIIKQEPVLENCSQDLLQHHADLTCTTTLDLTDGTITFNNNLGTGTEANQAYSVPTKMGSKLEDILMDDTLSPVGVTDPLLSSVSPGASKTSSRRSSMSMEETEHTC
# FBW7 activator: human FBW7 E3 ligase activation, primary screen; Q969H0; AlphaScreen FBW7–phospho-cyclin E peptide binding, activator screen; normalized activity (activation), % at 26.1 µM; actives 0.13% (n = 650,000); in the data active = normalized activity above about 1.9%;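 also: purified mutant Fbw7 with reduced substrate affinity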
# GPR151 ag: activates the human receptor GPR151; Q8TDV0; PathHunter beta-arrestin GPR151 cells, luminescence; activation, % at 11.2 µM; actives 1% (n = 650,000); AID 1508602; in the data active = activation above about 4.9%
# TEAD-YAP inh: TEAD-YAP interaction inhibition. inhibition, % at 9.12 µM. actives 1.4% (n = 640,000). HEK-TIYL cells, TEAD-Gal4/YAP UAS-luciferase luminescence; in the data active = inhibition above about 32%
# Hits are given with their value; – = inactive; · = no result shown; ! = not active in a repeat.
SMILES,MITF primary,FBW7 activator,GPR151 ag,TEAD-YAP inh
Cc1occc1C(=O)N/N=C/C1CCCCC1,–,–,–,–
c1ccc(-c2nc(NCc3ccco3)cc(-c3cccnc3)n2)nc1,–,–,–,–
O=C(O)c1cccc(COc2ccc(CO)cc2Br)c1,–,–,–,84.5
CN1CCN(c2cc(-c3ccccn3)nc(-c3ccccn3)n2)CC1,112,–,–,–
O=c1c(-c2ccc(O)cc2)coc2cc(OC3OC(CO)C(O)C(O)C3O)cc(O)c12 (stereo unspecified),–,–,–,–
CC1=CC2=NC(=O)/C(=C\c3ccc([N+](=O)[O-])o3)C(=N)N2O1,65,–,–,–
CN(C)c1ccc(/C=C2\Oc3c(ccc(O)c3O)C2=O)cc1,54.9,–,–,–
Clc1nc(Cl)nc(Nc2ccccc2)n1,–,2.2,–,–
COc1ccc(NS(=O)(=O)c2ccc(Oc3ccccc3OC)cc2)cc1,–,–,–,33
O=C(Nc1ccc(Br)cc1F)c1cnccn1,–,–,–,–
CCOc1ccc(NC(=O)CS(=O)c2ncc(-c3ccc(Cl)cc3)n2C)cc1 (stereo unspecified),–,–,–,–
N#CC1=C(N)C(C#N)(C#N)C(c2ccccc2F)C2CN(Cc3ccccc3)CC=C12 (stereo unspecified),–,–,–,–
CC1=CC2=NC(=O)/C(=C\c3ccc(OCc4ccc5c(c4)OCO5)c(Cl)c3)C(=N)N2O1,–,–,–,59
O=C(Nc1cccc(O)c1)c1cc(-c2ccc3c(c2)OCO3)on1,–,–,–,97
Cn1c(SCC(=O)Nc2ccc3nc(SCC(=O)Nc4ccccc4F)sc3c2)nnc1-c1ccc(Cl)cc1Cl,–,–,–,–
COc1cccc(/C=C2\Oc3cc(O)cc(C)c3C2=O)c1,–,–,–,98
O=c1cc(-c2ccccc2)oc2cc(O)ccc12,–,–,–,51.1!
CC(C)c1ccc2oc(-c3ccc(NC(=O)COc4ccccc4)cc3)nc2c1,–,–,–,68.7
COc1cccc(CC(=O)NCC2CCC3(CCN(Cc4ccccn4)CC3)O2)c1 (stereo unspecified),–,–,–,–
Nc1nccc(-c2ccc3nc(C4COc5ccc(C(=O)NCCc6cccnc6)cc5C4)[nH]c3c2)n1 (stereo unspecified),–,4.2,–,–
COc1ccccc1NC1=C/C(=N/S(=O)(=O)c2cccs2)c2ccccc2C1=O,53.7,–,–,–
CC(C)CC(c1nnnn1C1CCCC1)N1CCN(C(=O)c2ccco2)CC1 (stereo unspecified),–,–,–,55
COC(=O)/C=C(\C(=O)OC)n1c([N+](=O)[O-])cnc1C,–,–,–,–
CC(C)Nc1cc(N2CCOCC2)c2noc3c2c1C(=O)c1ccccc1-3,56,–,–,–
Cc1ccccc1NC(=O)c1cccc(N2C(=O)c3ccc(Br)cc3C2=O)c1,–,–,–,–
SMILES,MITF primary,FBW7 activator,GPR151 ag,TEAD-YAP inh
CC(=O)Nc1ccc(S(=O)(=O)N2c3ccc(F)cc3CCC2C)cc1 (stereo unspecified),–,–,–,46
CCOc1cc(-c2nc3c(=O)n(C)c(=O)nc-3n(C)n2)ccc1OC(C)C,–,–,–,95.3
CCOc1ccc(NC(=O)c2ccc(F)c(S(=O)(=O)NCc3ccccc3)c2)cc1,–,–,–,36.9
O=C(NCC1CCCO1)c1cc(Br)ccc1Cl (stereo unspecified),–,–,–,–
C/C(=N/NC(=O)c1cc(O)cc(O)c1)c1ccco1,–,–,–,–
O=C(CSCC(=O)Nc1ccccc1)N/N=C/c1c(O)ccc2ccccc12,–,–,–,73.9
Cc1nn(-c2nc3ccccc3[nH]2)c(=O)c2ccccc12,–,–,–,97
O=c1c2ccccc2nc(/C=C/c2cccc3ccccc23)n1-c1ccc(Oc2ccc(Cl)cc2)cc1,–,–,–,–
Clc1ccc(Nc2nc3nonc3nc2Nc2ccc(Cl)cc2)cc1,–,–,–,92.2
CC(=O)OC[C@H]1O[C@@H](O/N=C2\C[C@@H](O)[C@@H](O)[C@@H]3[C@@H]4C(=O)N(c5ccc(F)cc5F)C(=O)[C@@H]4CC[C@@H]23)C(OC(C)=O)[C@@H](OC(C)=O)C1OC(C)=O (stereo partly specified),–,–,–,·
COc1cc(Br)ccc1OCC(=O)N/N=C/c1cccc([N+](=O)[O-])c1O,–,–,–,–
CC1CCCN(C2=NC(=O)/C(=C/c3ccc(O)cc3)S2)C1 (stereo unspecified),–,–,–,49
COc1cccc(CC2=NOC(C(=O)NCc3cnc4ccccc4c3)C2)c1 (stereo unspecified),–,–,–,35.0
CCOc1ccc2nc(NC(=O)C(C)(C)CC)sc2c1,–,–,–,41
O=C(CN1C(=O)c2ccccc2S1(=O)=O)Nc1ccc(F)c(F)c1F,–,–,–,–
O=C(N/N=C/c1c2ccccc2cc2ccccc12)C(=O)NC1CC1,–,–,–,56.9
